Experimental data from PubChem BioAssay (NCI).
About 79,000 compounds went through this panel and 15% of them were active in at least one assay; those are over-represented in the sample as a whole. Cut-off read from the data, not from the text of the source: active = growth inhibition above about 70%; inactive = the rest.

Tests used:
[1] = NCI Yeast Anticancer Drug Screen. Data for the rad50 strain (AID 155);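 note: 0% = growth of vehicle-only cultures of the same strain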; conditions: S. cerevisiae rad50 strain growth inhibition; at 50.0 µM; hits give high values
Outline: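 Growth of the mutant yeast was measured after compound exposure and referenced to vehicle-treated cultures.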

[2] = NCI Yeast Anticancer Drug Screen. Data for the mec2-1 strain (AID 157); conditions: S. cerevisiae mec2-1 strain, at 50.0 µM, hits give high values
Outline: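 Mutant yeast (mec2-1) grown with compound; growth inhibition relative to vehicle control reported.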

[3] = NCI Yeast Anticancer Drug Screen. Data for the sgs1 mgt1 strain (AID 161);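 note: 0% = growth of cultures given vehicle only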; conditions: S. cerevisiae sgs1 mgt1 strain, at 50.0 µM, hits give high values
Outline: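 Growth of a repair-deficient yeast mutant was monitored after compound treatment and expressed as inhibition relative to vehicle-treated cultures.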

[4] = NCI Yeast Anticancer Drug Screen. Data for the cln2 rad14 strain (AID 165);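 note: 0% = growth equal to vehicle treated cultures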; conditions: S. cerevisiae cln2 rad14 strain, at 50.0 µM, hits give high values
Outline: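 Readout is yeast growth inhibition versus vehicle-treated controls, using a strain with cln2 and rad14 alterations exposed to compound.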

[5] = NCI Yeast Anticancer Drug Screen. Data for the bub3 strain (AID 167); conditions: S. cerevisiae bub3 mutant strain, at 50.0 µM, hits give high values
Outline: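 Whole-cell yeast assay. The mutant strain was incubated with compounds, and growth inhibition was determined by comparison with vehicle-treated cells.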

[6] = NCI Yeast Anticancer Drug Screen. Data for the mlh1 rad18 strain (AID 175); conditions: S. cerevisiae mlh1 rad18 strain growth inhibition; at 50.0 µM; hits give high values
Outline: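 Genetically defined yeast (DNA repair-deficient) exposed to compounds; growth inhibition determined relative to vehicle.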

Measured: growth inhibition

CCN(CC)c1ncnc2n[nH]nc12
inactive: [1] -1.5% | [2] -15.6% | [3] -18% | [4] -27.9% | [5] -28.5% | [6] 3.45%

CCCCCCCCCC[n+]1cccc(C(N)=O)c1
inactive: [1] 3.7% | [2] -17.2% | [3] 13.8% | [4] 3.75% | [5] -1.05% | [6] 28.9%

O=C1CCC(c2n[nH]c(=S)o2)N1 (stereo not given)
inactive: [1] -2.8% | [2] 22.7% | [3] 9.05% | [4] -6.65% | [5] 13.2% | [6] 4.75%

Cc1ccc(C(=O)Oc2ccccc2)cc1N=NN(C)C
inactive: [1] -20.7% | [2] -49% | [3] -56.8% | [4] 25.5% | [5] -29.8% | [6] -24.1%

COc1ccc(N=Nc2c(C)c(C#N)c(=S)n(C3OC(CO)C(O)C(O)C3O)c2C)cc1 (stereo not given)
inactive: [1] 16.1% | [2] 14.1% | [3] 46.6% | [4] 7.9% | [5] 28.1% | [6] 21.7%

C#[N+]CCOP(=O)(OCC1OC(n2cc(C)c(=O)[nH]c2=O)CC1N=[N+]=[N-])O[C@H]1CC[C@@]2(C)C(=CC[C@H]3[C@@H]4CC[C@H](C(C)CCCC(C)C)[C@@]4(C)CC[C@@H]32)C1 (stereo not given in full)
inactive: [1] -18.8% | [2] -30.1% | [3] -24.6% | [4] 3.05% | [5] -0.35% | [6] -17.4%

COC(=O)c1nc(N)nc(C(=O)OC)c1C(=O)C(C)C
inactive: [1] 5.4% | [2] -10.7% | [3] -24.9% | [4] -13.4% | [5] -29% | [6] -1%

Cc1cc(C)c2ccccc2n1
inactive: [1] -6.45% | [2] -30.4% | [3] -8.2% | [4] -3.4% | [5] -5.1% | [6] 18.1%

CN1C(c2ccncc2)=NCC12CCCCC2
inactive: [1] 17.2% | [2] 7.35% | [3] 3.6% | [4] 1.05% | [5] 13.2% | [6] -1.5%

CCOC(=O)c1ccc(CCCN)cc1
inactive: [1] -17.8% | [2] -13.2% | [3] 12.9% | [4] -28.2% | [5] -10% | [6] 0.65%

CC(C)(C)C(=O)C(C(=O)c1ccccc1)C(=O)C(C)(C)C
inactive: [1] -4.65% | [2] -16.4% | [3] 19.9% | [4] 6.85% | [5] 9.8% | [6] -30.2%

Oc1ccc(Cn2c(-c3ccc(O)cc3)nc3ccccc32)cc1
inactive: [1] -6.95% | [2] -5% | [3] -10.1% | [4] 5.05% | [5] 1.4% | [6] -13.3%

CCC1C[N+]2(C)CCc3cc(OC)c(OC)cc3C2CC1=O (stereo not given)
inactive: [1] -10.2% | [2] 1.25% | [3] 12.8% | [4] 19.9% | [5] 1.35% | [6] 7%

CCN1CCCC(N)C1 (stereo not given)
inactive: [1] -26.1% | [2] -23.2% | [3] -34.9% | [4] 11.8% | [5] -41.8% | [6] -27.9%

CCOC(=O)C1=CN(Cc2ccccc2)C2ON=C(c3ccc(Cl)cc3)C2C1 (stereo not given)
inactive: [1] 0.05% | [2] 2.3% | [3] -11.8% | [4] -2.35% | [5] -0.75% | [6] -0.6%

N#Cc1ccc(OC(=O)Nc2ccccc2Cl)cc1
inactive: [1] 0.5% | [2] -8.6% | [3] 21.4% | [4] 26.4% | [5] 15.4% | [6] 13.8%

CCC1CNCCC1CC(=O)O (stereo not given)
inactive: [1] 7.95% | [2] -12.8% | [3] -2.05% | [4] 24.8% | [5] -1.2% | [6] -22.2%

Cc1ccc(NC2=CC(=O)C(=O)c3ccccc32)cc1C
inactive: [1] 35% | [2] 13.1% | [3] 19.4% | [4] 11.4% | [5] 34% | [6] 26.5%

CCCCCCCCCCCCC(O)C(=O)O (stereo not given)
inactive: [1] 12.3% | [2] -17.9% | [3] 10.2% | [4] 12.8% | [5] 35.7% | [6] -39.7%

Cc1c2oc3c(C)ccc(C(=O)NCCN4CCCC4)c3nc-2c(C(=O)NCCN2CCCC2)c(N)c1=O
inactive: [1] 64.5% | [2] 17.4% | [3] 5.9% | [4] 4.2% | [5] 3.6% | [6] 9.65%

CC1(CBr)COC(c2ccccc2)(C2CCCCC2)OC1 (stereo not given)
inactive: [1] -1.9% | [2] -14.8% | [3] -5.55% | [4] -1.9% | [5] -13.7% | [6] 23.7%

COc1cc(C2[C@H]3C(=O)N(c4ccc(Cc5ccc(N6C(=O)[C@@H]7ON(c8ccccc8)C(c8cc(OC)c(OC)c(OC)c8)[C@@H]7C6=O)cc5)cc4)C(=O)[C@H]3ON2c2ccccc2)cc(OC)c1OC (stereo not given in full)
inactive: [1] -2.25% | [2] 5.2% | [3] 3.75% | [4] 27.5% | [5] 25.9% | [6] -6.3%

CSc1cc(Cl)c(C)cc1S(=O)(=O)n1cc[nH]c1=O
inactive: [1] -2.4% | [2] 1.4% | [3] 3.35% | [4] -0.05% | [5] -3.75% | [6] 17.1%

O=C(O)C#Cc1cccnc1
inactive: [1] -10.9% | [2] -14% | [3] 0.75% | [4] 6% | [5] -3.4% | [6] -16.9%

Cc1cc(C)c2nccc(/C=C/c3ccc(N(C)C)cc3)c2c1
inactive: [1] -15.3% | [2] 0.4% | [3] -15.5% | [4] -27.2% | [5] -19.4% | [6] -6.95%

COc1ccc(C(C)(O)c2cc3ccccc3n2S(=O)(=O)c2ccccc2)cc1 (stereo not given)
inactive: [1] -8.95% | [2] -12.3% | [3] -0.9% | [4] -14.3% | [5] 0.75% | [6] 18.4%

CCCCC/C=C/C(CC)(C(=O)OCC)C(=O)OCC
inactive: [1] -5.95% | [2] 20.9% | [3] 13.6% | [4] -60% | [5] 40.9% | [6] 6.1%

COc1cc2c(cc1OC)-c1ccc3cc4c(cc3c1N(C)C2)OCO4
inactive: [1] -3.8% | [2] -36.6% | [3] 9.8% | [4] -4.65% | [5] -12.7% | [6] -2.65%

C=Nc1ccc([N+](=O)[O-])c(N=C)c1
inactive: [1] -2.85% | [2] -0.25% | [3] -9.7% | [4] -18% | [5] 2.7% | [6] 5.15%

OC(c1cccnc1)C(CCc1ccccn1)c1ccccn1 (stereo not given)
inactive: [1] 2.65% | [2] 13.1% | [3] -4.6% | [4] -46% | [5] 4.3% | [6] 4%

CCCCn1c(=O)c2c(ncn2C)n(C)c1=O
inactive: [1] 16.8% | [2] 16.6% | [3] 9.75% | [4] -9.25% | [5] -2.45% | [6] 6.2%

C#CCOC(=O)c1ccc(C(=O)OCC#C)cc1
inactive: [1] 11.9% | [2] -17.3% | [3] -9.3% | [4] 8.35% | [5] 3.15% | [6] -20.7%

Nc1ncnc2nc(SC3OC(CO)C(O)C(O)C3O)[nH]c12 (stereo not given)
inactive: [1] 10.2% | [2] -9.65% | [3] 9.9% | [4] -9% | [5] 12.8% | [6] 2.85%

Cc1cc(Cl)ccc1N1C(=O)C(=O)C(c2nc3ccccc3s2)C(=O)C1=O
inactive: [1] -4.1% | [2] 13.7% | [3] 17.9% | [4] -6.1% | [5] 2.2% | [6] 12.5%

O=C(O)C1CC2CC(=O)C1C2 (stereo not given)
inactive: [1] 12.8% | [2] -5.45% | [3] -0.85% | [4] -9.75% | [5] 3.4% | [6] 9%

CCCCOC(=O)c1ccccc1
inactive: [1] -7% | [2] 13.7% | [3] -10.2% | [4] -2.8% | [6] 18.1%
